Measurements as given in PubChem BioAssay AID1159580 (chemical genetic matrix, 2015).
In all, about 5,500 compounds went through this assay and about 2,000 (36%) were called active. About 18% were inconclusive and are not listed. Rule as the data show it: active = normalized growth mostly below about 0.91 (no sharp cut-off); inconclusive = no clear call, values can overlap the other calls; inactive = mostly above about 0.92. The list shows a part of the results.

Assay: chemical genetic growth profiling, strain panel (AID 1159580);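 also: tested at 20 µM; growth read once vehicle control cultures reached saturation at 30 °C; 1 = growth at the plate median or of vehicle wells; lower values mean less growth of the strain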
Settings: S. cerevisiae deletion strains, growth OD

Measured: normalized growth

CC(COc1ccc(/C=C/c2ccccc2)cc1)[N+](C)(C)C (stereo unspecified)
inactive: locus YAL013W, strain DEP1, stronger effect = lower value 0.942 | locus YAL040C, strain CLN3, stronger effect = lower value 1.02 | locus YCL061C, strain MRC1 (second series), stronger effect = lower value 0.982 | locus YDR363W, strain ESC2, stronger effect = lower value 0.914 | locus YER002W, strain NOP16, stronger effect = lower value 0.989 | locus YGR078C, strain PAC10, stronger effect = lower value 0.99 | locus YMR263W, strain SAP30, stronger effect = lower value 1.01 | locus YMR307W, strain GAS1, stronger effect = lower value 0.994 | locus YNL128W, strain TEP1, stronger effect = lower value 1.03 | locus YNL175C, strain NOP13, stronger effect = lower value 0.999 | locus YNL197C, strain WHI3, stronger effect = lower value 0.996 | locus YPL241C, strain CIN2, stronger effect = lower value 0.98
active: locus YDR150W, strain NUM1, stronger effect = lower value 0.926 | locus YJR075W, strain HOC1, stronger effect = lower value 0.878 | locus YNL224C, strain SQS1, stronger effect = lower value 1.12 [resistant] | locus YOR083W, strain WHI5 (second series), stronger effect = lower value 0.816
